The results in this text go back to PubChem BioAssay (NCATS).

Each structure is given as a SMILES string. Where “and” joins values, the source holds several entries; their conditions need not be identical. Equal values may be shown once. Results filed as inconclusive are left out. Entries that show only a call come without a potency. Calls of active or inactive are those of the source. Unless noted, calls come from the whole dose curve.

Chain of Cytochrome P450 2C9 (Homo sapiens) (P11712 whole entry, looked up): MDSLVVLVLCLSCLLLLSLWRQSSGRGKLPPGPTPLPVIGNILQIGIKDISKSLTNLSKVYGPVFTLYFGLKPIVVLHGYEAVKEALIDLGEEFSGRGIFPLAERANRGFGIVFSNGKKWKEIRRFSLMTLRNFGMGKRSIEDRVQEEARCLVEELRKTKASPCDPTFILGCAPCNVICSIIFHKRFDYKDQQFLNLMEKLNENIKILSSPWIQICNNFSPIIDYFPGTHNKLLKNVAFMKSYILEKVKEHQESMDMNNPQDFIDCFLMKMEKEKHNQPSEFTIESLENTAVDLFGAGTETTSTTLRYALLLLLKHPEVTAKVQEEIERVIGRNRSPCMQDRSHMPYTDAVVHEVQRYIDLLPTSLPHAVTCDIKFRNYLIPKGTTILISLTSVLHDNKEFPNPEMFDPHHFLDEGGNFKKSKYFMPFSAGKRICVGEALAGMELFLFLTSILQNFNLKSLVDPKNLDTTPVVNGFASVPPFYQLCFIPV

In one test the target is Cytochrome P450 2C9 (Homo sapiens) (UniProt P11712). Put plainly: Cytochrome P450 family 2 subfamily C member 9 (CYP2C9) small molecule antagonists: luciferase biochemical (cell-free) qHTS assay (AID 1645842; active = well fitted inhibition curve with a large enough effect in the repeat runs; note: nearly all actives have a fitted effect of over 55% in size; note: potency is the fitted concentration of half-maximal effect). The settings on record: P450-Glo CYP2C9 enzyme assay, luciferin luminescence; series mostly up to 57.4 µM. The essentials:
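Luminescence, after 20 min with luciferin detection reagent, reflected CYP2C9 turnover during a 1 h NADPH-driven reaction at 37C. Enzyme-substrate mix contained 0.4% bovine serum albumin and was preincubated with compound 10 min at room temperature.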
On the technique in general: In qHTS, concentration-response curves come from the screen itself.
Take `COc1ccc2c(c1OC)CN1CCc3cc4c(cc3C1C2)OCO4` (centres undefined): the Potency was 19.5 µM (active).

Take `C[C@H]1O[C@@H](O[C@H]2[C@@H](O)C[C@H](O[C@H]3[C@@H](O)C[C@H](O[C@H]4CC[C@@]5(C)[C@H](CC[C@@H]6[C@@H]5CC[C@]5(C)[C@@H](C7=CC(=O)OC7)CC[C@]65O)C4)O[C@@H]3C)O[C@@H]2C)C[C@H](O)[C@@H]1O`: the Potency result is “inactive”.

`CC(C)(C)CC(C)(C)c1ccc(O)cc1`: the Potency was 11.9 µM (active) and 15.5 µM (active).

In the case of `O=c1oc2ccccc2c(O)c1C(CC(O)c1ccc(-c2ccc(Br)cc2)cc1)c1ccccc1` (centres undefined), the Potency was 4.36 µM (active).

Test system in the next test: not listed separately
Briefly: Cytotoxicity counterscreen for inhibitors of SARS-CoV-2 cell entry (AID 1645845). Note: nearly all actives have a fitted effect of over 50% in size. The settings on record: cell viability (SARS-CoV-2 entry assay cells); series mostly up to 57.1 µM. The essentials: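 HEK293-ACE2 cells (Expi293F stably expressing human ACE2) seeded overnight, then compound for 1 h plus 48 h at 37C. Viability as ATP content by luminescence; normalized to wells with cells and media-only wells.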
(A counterscreen serves to expose hits that act by an unwanted route or on another target.)
`CC/C(=C(\c1ccccc1)c1ccc(OCCN(C)C)cc1)c1ccccc1`: the Potency result is “inactive”.

Regarding `Cc1ccc(O)c([C@H](CCN(C(C)C)C(C)C)c2ccccc2)c1`, the Potency result is “inactive”.

With `CC(C)NCC(O)COc1cccc2[nH]ccc12` (centres undefined), the Potency entry was “inactive”.

As to `CNCCCC1c2ccccc2C=Cc2ccccc21`, the Potency result is “inactive”.

As for `CC(C)c1nc(CN(C)C(=O)N[C@H](C(=O)N[C@@H](Cc2ccccc2)C[C@H](O)[C@H](Cc2ccccc2)NC(=O)OCc2cncs2)C(C)C)cs1`, the Potency entry is “inactive”.

With `CN1CCN(CCCN2c3ccccc3Sc3ccc(Cl)cc32)CC1`, the Potency entry is “inactive”.

For `CNCCC(Oc1ccc(C(F)(F)F)cc1)c1ccccc1` (centres undefined), the Potency entry was “inactive”.

As for `COC1(CS(=O)c2ccccc2)CCN(CCc2c[nH]c3ccc(F)cc23)CC1` (centres undefined), the Potency entry was “inactive”.

On to `CC(CN(C)C)CN1c2ccccc2CCc2ccccc21` (centres undefined), for which the Potency entry is “inactive”.

As to `COc1cc2nc(N3CCN(C(=O)c4ccco4)CC3)nc(N)c2cc1OC`, the Potency entry is “inactive”.
